Results: PubChem BioAssay AID2391 (Southern Research Specialized Biocontainment Screening …, 2010)
Several values for one entry are separate records, joined by “and”; a condition that tells them apart may be missing. Equal entries are not always repeated. Out of some 310,000 compounds screened, about 410 (0.13%) were called active. Not shown: some 2% with an inconclusive outcome. No rule for the calls is given here. Only a sample is shown. Results with a measured potency or affinity are listed apart.

experiment: inhibition of RSV-induced cytopathic effect – HEp-2 cells, primary 10 µM value included (AID 2391); settings: at 10 µM, stronger effect = higher value

CPE inhibition, inactive:
NC(=O)c1ccc(OCC2CCCO2)cc1 (stereo unspecified) 0.89%
Cc1cccc(COCC(CC(C)C)N2CCN(C(=O)c3ccc(C(C)(C)C)cc3)CCC2=O)c1 (stereo unspecified) -2.89%
COCCn1c(-c2ccccc2)nc2oc3ccccc3c(=O)c2c1=O 1.49%
O=C(c1ccccc1Br)N1N=C(c2ccccc2)CC1c1ccccc1F (stereo unspecified) 13.7%
Cc1c(C)c2ccc(OCC(=O)NCc3ccccn3)cc2oc1=O 1.94%
Cc1cc(=O)oc(C)c1C(=O)NCCc1ccccc1 -0.07%
CCC(=O)Nc1sc2c(c1C(=O)OC)CCN(Cc1ccccc1)C2 -0.39%
Cc1ccc(C(CC(=O)O)C2CCOC(C)(C)C2)cc1 (stereo unspecified) 0.31%
c1ccc(Cn2nnc3c(N4CCOCC4)ncnc32)cc1 1.51%
c1ccc(Cn2nnc3c(N4CCCC4)ncnc32)cc1 -0.08%
Cc1nnc2sc(-c3cccc(F)c3)nn2c1=O 0.29%
CC(C)CN1CCN(Cc2cnc(-c3ccc(Cl)cc3)nc2)CC1CCO (stereo unspecified) 19.2%
O=C(Nc1nnc(C2=COCCO2)o1)c1ccc([N+](=O)[O-])cc1 0.76%
CCc1cccc(C)c1NC(=O)C1CC=CCC1C(=O)O (stereo unspecified) -1.43%
O=c1oc(/C=C/c2ccco2)nc2sc3c(c12)CCC3 2.04%
COc1ccc(/C=C/c2nc3sc4c(c3c(=O)o2)CCC4)cc1 2.5%
Cc1ccc(OCC(=O)N2c3ccccc3CC2C)c([N+](=O)[O-])n1 (stereo unspecified) -0.02%
O=C(NN=C1c2ccccc2-c2ccccc21)c1ccccn1 1.09%
COc1ccc(/C(C)=N/Nc2ccc(C(=O)O)cc2)c(OC)c1 1.98%
COc1ccc(OC)c(/C(C)=N/Nc2ccc(C(=O)O)cc2)c1 0.2%
CCN(CC)CCOc1ccc2c(c1)C(=NNC(=O)c1ccccn1)c1cc(OCCN(CC)CC)ccc1-2 -1.74%
COc1ccc2[nH]c(C)c(C(=O)CN3CCN(C/C=C/c4ccccc4)CC3)c2c1 4.44%
CC(C)C1Cc2c(sc3c2c(=O)n(-c2ccccc2)c2n[nH]c(=S)n32)CO1 (stereo unspecified) 2.95%
CC(/C=N/NC(=O)c1cc(-c2ccc(C)o2)[nH]n1)=C\c1ccccc1 0.3%
COc1cccc(NC(=O)NCCCCc2ccccc2)c1 6.21%
CC(C)(C)c1ccc(O)c(O)c1 3.31%
Cc1cc(C(C)(C)C)c(O)c(C(C)(C)C)c1 -0.15%
NNC(=O)c1csc(-c2cccc(C(F)(F)F)c2)n1 9.01%
O=C(c1cc(Br)ccc1OC(F)F)N1CCN2CCCC2C1 (stereo unspecified) 0.87%
CCn1ncc(/C=C/C(=O)Nc2c(C)nn(Cc3ccc(Cl)cc3Cl)c2C)c1C 0.17%
O=C(/C=C/c1ccc(O)c(O)c1)O[C@@H]1C[C@](O)(C(=O)O)C[C@@H](O)[C@H]1O 39.5% and 4.56%
O=C(O)/C=C/c1ccc(O)c(O)c1 0.47%
COc1cc(OC)cc(C(=O)NC(=S)N2CCCCC2c2cccnc2)c1 (stereo unspecified) -0.07%
CCN1CCN(c2ccc(S(=O)(=O)N3CCCCC3)cc2NC(=O)CC(C)c2ccccc2)CC1 (stereo unspecified) -2.47%
Cc1ccsc1C(=O)OCC(=O)NC1CCCCC1C (stereo unspecified) 1.57%
CC1CN(C(C)C)C(C)CC1OC(=O)c1ccccc1 (stereo unspecified) -0.34%
COC(=O)c1ccc(COn2c(=O)c(C)[n+]([O-])c3ccccc32)cc1 2.27%
O=C(COc1ccc(Br)cc1Cl)NNC(=O)c1ccccc1 -0.21%
O=c1[nH]c(COc2ccc(Cl)cc2Cl)nc2ccccc12 20.4%
Cc1nc2c(C)cccn2c(=O)c1NC(=O)c1ccc2c(c1)OCO2 -0.9%
COc1cccc(CN(C(=O)c2ccccc2)C2CCS(=O)(=O)C2)c1 (stereo unspecified) 1.28%
N#CC(c1ccccc1)c1cccc(Cl)n1 (stereo unspecified) -0.33%
O=C1CC(c2ccccc2)CN1C(=O)c1ccccc1 (stereo unspecified) 0.02%
COc1ccc(C(=O)N2CC(c3ccccc3)CC2=O)cc1 (stereo unspecified) 1.75%
Cc1c(C(=O)N2CCC(C)CC2)sc2ncn(CC(=O)N3CCC(C)CC3)c(=O)c12 3.53%
Cc1ccc(-c2nnn(CC(=O)N(CC(=O)NC3CCCC3)c3ccc(F)cc3)n2)o1 2.25%
CC1Cc2ccccc2N1S(=O)(=O)c1cccc(C(=O)NCCCO)c1 (stereo unspecified) -0.32%
Nc1scn[n+]1Cc1cccc2cccnc12 19.5%
Nc1ccc(Cl)c[n+]1Cc1cccc2cccnc12 50.2%
Cc1cc(C[n+]2ncsc2N)c2ncccc2c1 18.8%
Cc1cc(C[n+]2cc(Br)ccc2N)c2ncccc2c1 81%
CCCC(=O)OC1CC(C)N(C(=O)c2ccccc2)c2ccc(C)cc21 (stereo unspecified) 7.5%
COc1ccc(CCNC(=O)COc2cc(C)cc3oc(=O)cc(C)c23)cc1 2.6%
Cc1c(-c2ccccc2)nc2ccccc2c1C(=O)O 0.81%
Cc1c(-c2ccccc2Cl)nc2ccccc2c1C(=O)O 1.54%
NC(=O)CC(NC(=O)Cc1ccc(Br)cc1)c1ccc(NCCN2CCCC2)c([N+](=O)[O-])c1 (stereo unspecified) 0.07%
CC(Oc1ccc(Cl)cc1Cl)C(=O)NNC(=O)C(=O)N1CCCC1 (stereo unspecified) 7.07%
COC(=O)NNC(=O)C(C)Oc1ccc(Cl)cc1Cl (stereo unspecified) 0.74%
COc1ccc(CCn2c(C)cc(C(=O)COC(=O)c3ccc(NC(=O)CC#N)cc3)c2C)cc1 4.94%
COc1ccc(C(=O)OCCc2ccc(O)cc2)cc1 1.11%
Cc1cc(-c2cc(C(=O)NCc3ccccc3)on2)nc(S(C)(=O)=O)n1 2.46%
Cc1ccccc1N(C(=O)CNC(=O)c1ccco1)C(C(=O)NC1CCCCC1)c1ccncc1 (stereo unspecified) 0.97%
CC(=O)NCCNC(=O)c1ccc(Cn2c(=O)[nH]c3ccsc3c2=O)cc1 0.58%
O=S(=O)(Nc1ccc(-c2ccc(N3CCOCC3)nn2)cc1)c1cc(Cl)ccc1Cl 1.29%
O=[N+]([O-])c1ccc(Cl)c(S(=O)(=O)Nc2cccc(-c3ccc(N4CCCC4)nn3)c2)c1 55%
O=[N+]([O-])c1ccc(Cl)c(S(=O)(=O)Nc2ccc(-c3ccc(N4CCOCC4)nn3)cc2)c1 0.86%
Cc1ccc([N+](=O)[O-])cc1S(=O)(=O)Nc1cccc(-c2ccc(N3CCOCC3)nn2)c1 30.8%
COc1ccccc1OCCn1ccnc1 0.82%
O=C(CC1C(=O)NCCN1Cc1cccc(Oc2ccccc2)c1)NCCn1cccn1 (stereo unspecified) 1.61%
CCn1ncc(CNC(=O)C2(C)CC2(Cl)Cl)c1C (stereo unspecified) 2.51%
O=C(O)/C=C/C(=O)NCCC(c1ccccc1)c1ccccc1 -0.16%
O=C(Nc1ccccc1)Nc1ccc(NC(=O)c2ccccc2O)cc1 1.31%
O=C(Nc1cccnc1)c1ccc(Cl)c(S(=O)(=O)N2CCCCC2)c1 10.1%
CCOc1cc(/C=C/c2cc(C(=O)O)c3ccccc3n2)ccc1OC 4.82%
COc1cc(/C=C/c2cc(C(=O)O)c3ccccc3n2)cc(OC)c1O -0.63%
COc1ccc(C2NC(=O)NC(C)=C2C(C)=O)cc1 (stereo unspecified) 2.63%
Cc1cc(Nc2ccccc2)nc(-c2ccccc2O)n1 21.2%
Cc1cc(Nc2ccc(Cl)cc2)nc(-c2ccccc2O)n1 14.1%
C[C@H]1CCC(=O)N(CCSc2ccc(Br)cc2)CC1 0.08%
CC(C)(C)c1n[nH]c2c1CCCC2 3.59%
COc1ccc2c(c1)Cc1sc(NC(=O)c3cccs3)nc1-2 7.1%
COc1ccc2c(c1)-c1nc(NC(=O)c3ccco3)sc1CC2 45.2%
Cc1nnc(SCC(=O)N2CCc3ccccc3C2)n1-c1ccccc1 2.35%
Cc1cc(C)c(NC(=O)CSc2nc3ccccc3c(=O)n2CCCN2CCOCC2)c(C)c1 -0.42%
COc1ccc(CNC(=O)C(C)Sc2nc3ccccc3c(=O)n2CCCN2CCOCC2)cc1 (stereo unspecified) -1.12%
C/C(N)=C(/C#N)C(=O)COC(=O)C(NS(=O)(=O)c1ccc(Cl)cc1)C(C)O (stereo unspecified) 0.82%
Cc1cc(C(=O)N2CCCC(N3CCN(c4cccc(Cl)c4)CC3)C2)nn1C (stereo unspecified) -0.33%
Cc1ccc(OCCCn2ccnc2)cc1C 0.08%
COc1cc(N)c(Cl)cc1C(=O)OCC(=O)Nc1cccnc1Cl 0.52%
COc1cc2c(cc1OC)[C@H](C)N(C(=O)CSc1nc(O)c(C(C)C)c(=O)[nH]1)CC2 0.69%
O=C(/C=C/c1c(F)cccc1Cl)N1CCOCC1 0.12%
O=C(/C=C/c1ccc(OCCCF)cc1)N1CCOCC1 2.87%
Cc1cc(C)n(-c2ccc(C(=O)OCC(=O)NCc3ccc(F)cc3)cc2)n1 0.92%
Cc1nc(-c2noc(-c3cccc(Cl)c3)n2)c(C(F)(F)F)o1 1.74%
CC(C(=O)N1CCc2ccccc21)n1cccc1 (stereo unspecified) 1.93%
CC(Nc1ccc2c(c1)OCCO2)C(=O)N1CCc2ccccc21 (stereo unspecified) 3.03%
